This note sets out measurements from PubChem BioAssay AID488969 (Vanderbilt High Throughput Screening Facility, 2010).

Several values for one entry are separate records, joined by “and”; a condition that tells them apart may be missing. Equal values may be shown once. Whole data set: some 110,000 compounds, median “z-score” near -0.1, cut for the highest 2% near 2. The list comes from a sample in which the highest values are over-represented; it also holds similar structures and randomly drawn compounds. Activity calls are given as the source filed them.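 The calls were made as follows: active = z-score in the third read window above 3 or below -3; inactive = the rest.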

Chain of Metabotropic glutamate receptor 8 (Rattus norvegicus) (P70579 whole entry, looked up): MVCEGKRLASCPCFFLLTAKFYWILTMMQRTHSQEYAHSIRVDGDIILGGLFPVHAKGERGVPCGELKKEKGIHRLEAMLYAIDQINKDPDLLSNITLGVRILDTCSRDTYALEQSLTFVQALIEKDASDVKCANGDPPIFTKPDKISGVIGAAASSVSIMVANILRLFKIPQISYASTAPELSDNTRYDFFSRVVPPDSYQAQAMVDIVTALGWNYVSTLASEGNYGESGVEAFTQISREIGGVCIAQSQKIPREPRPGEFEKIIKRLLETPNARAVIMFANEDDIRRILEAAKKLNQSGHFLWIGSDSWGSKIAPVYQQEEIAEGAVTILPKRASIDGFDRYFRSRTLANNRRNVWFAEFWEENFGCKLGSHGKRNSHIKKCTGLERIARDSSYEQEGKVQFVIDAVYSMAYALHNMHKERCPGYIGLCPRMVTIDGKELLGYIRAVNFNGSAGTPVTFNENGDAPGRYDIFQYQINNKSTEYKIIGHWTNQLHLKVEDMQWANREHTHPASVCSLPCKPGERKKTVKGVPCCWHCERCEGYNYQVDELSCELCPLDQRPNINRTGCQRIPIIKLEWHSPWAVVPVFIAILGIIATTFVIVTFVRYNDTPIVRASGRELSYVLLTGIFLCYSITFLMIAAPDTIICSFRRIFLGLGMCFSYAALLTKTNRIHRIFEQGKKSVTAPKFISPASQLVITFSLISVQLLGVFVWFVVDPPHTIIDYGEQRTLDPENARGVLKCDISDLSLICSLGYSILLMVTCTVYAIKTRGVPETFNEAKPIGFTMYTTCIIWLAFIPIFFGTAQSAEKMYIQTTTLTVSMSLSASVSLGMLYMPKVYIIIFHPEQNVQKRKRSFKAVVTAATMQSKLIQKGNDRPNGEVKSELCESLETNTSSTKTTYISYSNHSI

The experiment has as its target Metabotropic glutamate receptor 8 (Rattus norvegicus) (UniProt P70579). The experiment is described as follows: mGluR8 Gi/Go-coupled signaling modulation – cell-based, rat, thallium flux, HTS, primary screen (AID 488969). The settings on record: HEK293 rat mGluR8, GIRK (G protein-gated inwardly rectifying potassium channel) thallium flux, FluoZin2; at 10 µM; stronger effect = higher value; submaximal glutamate (EC20) added with thallium.
For the molecule `O=C(CCS(=O)(=O)c1ccccc1)Nc1nc2c(s1)COc1ccccc1-2`, the z-score is -0.504. `Cc1cc(C(=O)COc2nncc3ccccc23)c(C)n1C` gave a z-score of 0.0547.

`COc1ccc(NC(=O)Nc2cc(C)ccc2OC)cc1` gave a z-score of 2.83. The value for `Cc1ccc(S(=O)(=O)NCCCCCC(N)=O)cc1` was 0.00872; that for `O=C(NCc1ccccn1)C(F)(F)C(F)(F)C(=O)NCc1ccccn1` was -0.509.

With `CC(C)NC(=O)CCCn1c(=S)[nH]c2cc3c(cc2c1=O)OCO3`, the z-score was 0.566.

The molecule `CNC(=S)N/N=C(\C)c1ccc(N2CCOCC2)cc1` gave a z-score of 0.456. `CCN(CC)CCCn1c(=S)[nH]c2cc(OC)c(OC)cc2c1=O` registered a z-score of -0.0622. Next, `COCC(=O)Nc1nnc(COc2ccc(Cl)cc2)s1`: 0.279; `CCOC(=O)C(CCCCOc1cccc(CC)c1)C(=O)OCC`: 3.18 (active); `Cc1oc(-c2ccccc2)nc1CS(=O)CC(=O)O` (stereo not drawn): 2.52.

The molecule `COc1cc(/C=N/NC(=O)COc2c(C)cc([N+](=O)[O-])cc2C)ccc1OC(=O)c1ccccc1` returned a z-score of -0.81. The value for `Cc1ccc(OCCNC(=O)/C=C/c2ccccc2)cc1C` was -0.203; that for `COc1ccc(C(=O)C(OC(=O)c2ccccc2Cl)c2ccccc2)cc1` (stereo not drawn) was -0.172.

As for `C=CCNc1nc(N2CCCC2)nc2ccccc12`, the z-score worked out at 2.37. The value for `COc1cc(CNCc2ccccn2)ccc1OCc1ccc(Cl)cc1` was 0.427; that for `COc1cc(C#CC#CCN2CCCCC2)ccc1O` was 2.82; that for `O=C(CCS(=O)(=O)c1ccc(Cl)cc1)NCCN1C(=O)S/C(=C\c2ccccc2F)C1=O` was -0.162.

The molecule `O=C(Nc1nnc(-c2ccco2)o1)c1cccc2ccccc12` came in with a z-score of 0.259. The molecule `COC(=O)c1ccccc1NC(=O)CN(c1ccccc1)S(=O)(=O)N(C)C` had a z-score of -1.07.

In turn, `N=c1oc2ccccc2cc1-c1nc(-c2ccc(Cl)cc2)cs1` displayed a z-score of -0.248. Molecule `CCCN1C2=NS(=O)(=O)CCN2c2ccccc21` registered a z-score of 0.249. Next, `Cc1cccc(-n2c(-c3csc(C)c3)n[nH]c2=S)c1`: 0.189.

In turn, `Cc1ccc(N2C(=O)C3CC(c4ccccc4)=C4C5C=CC(C6C(=O)N(c7ccc(C)cc7)C(=O)C56)C4C3C2=O)cc1` (stereo not drawn) yielded a z-score of -0.0459. Consider `Cc1ccc(NC(=O)N2CCC(C(=O)NCc3ccc(F)cc3)CC2)cc1`, for which the z-score is 2.21. Next, `COc1ccccc1NC(=O)c1ccc(S(=O)(=O)N(C)C)cc1`: -0.403; `CCOC(=O)/C(C#N)=C/c1cc2ccccc2nc1Cl`: -0.3; `Cc1ccc(C(=O)O/N=C/c2ccc3c(c2)OCO3)cc1`: -0.102. In the case of `Cc1nc2ncnn2c(C)c1CCC(=O)Nc1csc(N)n1`, the z-score was -0.0552.

In turn, `COc1cccc(Nc2ccc(C(=O)O)cc2[N+](=O)[O-])c1` came in with a z-score of 0.594.

In turn, `O=C(NCc1ccc2c(c1)OCO2)C1CCCN1C(=O)Nc1cccc(F)c1` (stereo not drawn) registered a z-score of 0.725. On to `O=C(c1nc2ccccc2s1)N1CCSCC1`, for which the z-score is 0.0723.

Molecule `CS(=O)(=O)Nc1ccccc1Oc1ccccc1` showed a z-score of 0.607. Next, `CC(NS(=O)(=O)c1ccc(CCC(=O)N2CCN(C)CC2)cc1)c1ccccc1` (stereo not drawn): -0.349; `COc1cc(Cl)cc2c1Sc1ccccc1/C2=C/CCN(C)C`: 3.63 (active). Next, `Cc1noc(C)c1C(c1ccccc1)S(=O)(=O)c1ccccc1` (stereo not drawn): 0.53; `Cc1ccc(C(=O)OCC(=O)Nc2sccc2C(N)=O)cc1NC(=O)c1ccco1`: -0.747; `CC1(C)CC(=O)c2c(nn(-c3ccccc3)c2N)C1`: -0.372. Next, `CN(C)S(=O)(=O)c1cc(NC(=O)COC(=O)c2ccc3c(c2)OCO3)ccc1Cl`: 10.1 (active); `O=C(O)CSc1cccc2cccnc12`: -0.347 and 0.372; `CN(C)CCn1c(NC(=O)c2ccc(Cl)cc2)nc2ccccc21`: 0.381. As for `CC(C)C(=O)NC(=S)N(Cc1ccccc1)Cc1ccccc1`, the z-score was 9.57 (active). As for `Cc1cc(=O)oc2cc(OCC(=O)Nc3cccc(S(=O)(=O)N(C)C)c3)ccc12`, the z-score is -0.0464. For `CC(C)CNS(=O)(=O)c1ccc(OCC(=O)Nc2ccc3c(c2)OCO3)c(Cl)c1`, the z-score worked out at -0.19.

On to `OCCN1CCN(Cc2cc(Cl)c3cccnc3c2O)CC1`, for which the z-score was 0.225. With `O=C(Nc1nc2ccc(Cl)cc2s1)c1ccco1`, the z-score was -0.371. As to `CCOc1ccc(OCCSc2nc3ccccc3c(=O)[nH]2)cc1`, the z-score came to -0.398. The molecule `O=c1[nH]cnc2scc(-c3ccc(-c4ccccc4)cc3)c12` came in with a z-score of 0.454. Next, `O/N=C1\CCc2cc(Cl)ccc21`: 0.365; `CC(/C=N/n1c(-c2cc(C)[nH]n2)n[nH]c1=S)=C\c1ccccc1`: -0.302; `Cc1cc(=O)oc2cc(OCC(=O)OCc3nnc(-c4ccccc4)o3)ccc12`: -0.34. On to `O=S(=O)(Nc1cc(Cl)ccc1N1CCCCC1)c1cccs1`, for which the z-score is 7.03 (active). The value for `O=C1CCCc2c1cc(C(=O)NC1CCSC1=O)c(=O)n2-c1ccccc1` (stereo not drawn) was -0.276. The value for `Cc1ccc(C)c(NC(=S)NNC(=O)c2csc(C(C)C)c2)c1` was 12 (active); that for `Cc1cc(N2CCOCC2)nc2ccc(NC(=O)CCC(=O)N3CCCCC3)cc12` was -0.00221. In turn, `CC1(C)CC(c2nc(-c3ccc(Br)cc3)cs2)CCS1` (stereo not drawn) came in with a z-score of 2.26.

In turn, `CCSc1nc2cc(C(=O)OC)ccc2c(=O)n1CC` showed a z-score of 0.836. For `c1ccc(CNc2nc(-c3cccs3)nc3ccccc23)cc1`, the z-score was 0.32. `NC(=O)C1CCN(C(=O)COc2ccc3ccccc3c2)CC1` came in with a z-score of 0.115.

Take `CC(C)(C)NC(=O)C1CCCN(S(=O)(=O)c2cccc3cccnc23)C1` (stereo not drawn): the z-score was -0.133.

`c1ccc2c(c1)CCCN2c1nc2ccccc2n2cnnc12` came in with a z-score of -0.203.

With `CC1(C)NC(=O)N(CC(O)CN2CCCCC2)C1=O` (stereo not drawn), the z-score was determined as 0.323. The molecule `COC(=O)c1sccc1NC(=O)CSc1ccc(Cl)cc1` registered a z-score of 0.289. As for `CCOC(=O)C1=C(NC(=S)NC(=O)c2ccccc2)c2ccccc2CC1C(C)C` (stereo not drawn), the z-score was 3.46 (active). Molecule `CCS(=O)(=O)NC(C)C(c1cccs1)N1CCN(c2ccc(F)cc2)CC1` (stereo not drawn) gave a z-score of 0.062. Consider `Fc1ccc(NC(=S)N2CCCC2)cc1`, for which the z-score is -0.0754. Molecule `O=C(Cc1ccccc1)N/N=C/c1ccc([N+](=O)[O-])s1` returned a z-score of 0.543.

For the molecule `CCOC(=O)c1csc(NC(=O)Nc2cccc(Cl)c2)n1`, the z-score came out at -0.0455. Next, `O=C(Cn1c(=O)[nH]c2ccsc2c1=O)NC1CCCCC1`: -0.236; `COc1ccc(CC(=O)Nc2cc(=O)n(C)c(=O)n2C)cc1`: 2.78. Next, `CN(C(=O)c1ccc(C(=O)N(C)C2CCCCC2)cc1)C1CCCCC1`: 0.244; `Cn1c(=O)c2c(nc(NCc3ccc4c(c3)OCO4)n2Cc2ccccc2)n(C)c1=O`: -1.09.

Take `CC(/C=N/n1c(-c2ccc(Cl)cc2)n[nH]c1=S)=C\c1ccco1`: the z-score is 6.09 (active).
